# From PubChem BioAssay (EPA / NIEHS)
# Activity calls are given as the source filed them. How the source made its calls: active means hit-call score of the fitted dose curve at least 0.9, where 1 is the maximum; inactive means score below 0.9.
# Molecular target: Transcriptional activator Myb (Homo sapiens) (UniProt P10242)
# Experiment: ATG_Myb_CIS: Attagene CIS-FACTORIAL HepG2 Assay for human Myeloblastosis (Myb) Proto-Oncogene Transcription Factor (AID 2282986)
# Details: HepG2 Attagene CIS-FACTORIAL Myb reporter transcription; actives raise or lower the signal
# How it was run: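 HepG2 cells were transiently transfected with cis-regulated multiple reporter transcription units reflecting endogenous Myb activity, then exposed to compound for 24 hours. Reporter mRNA was measured by RT-PCR with capillary electrophoresis; bidirectional fitting versus DMSO baseline.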
# Sequence of Transcriptional activator Myb (Homo sapiens) (P10242 whole entry, looked up): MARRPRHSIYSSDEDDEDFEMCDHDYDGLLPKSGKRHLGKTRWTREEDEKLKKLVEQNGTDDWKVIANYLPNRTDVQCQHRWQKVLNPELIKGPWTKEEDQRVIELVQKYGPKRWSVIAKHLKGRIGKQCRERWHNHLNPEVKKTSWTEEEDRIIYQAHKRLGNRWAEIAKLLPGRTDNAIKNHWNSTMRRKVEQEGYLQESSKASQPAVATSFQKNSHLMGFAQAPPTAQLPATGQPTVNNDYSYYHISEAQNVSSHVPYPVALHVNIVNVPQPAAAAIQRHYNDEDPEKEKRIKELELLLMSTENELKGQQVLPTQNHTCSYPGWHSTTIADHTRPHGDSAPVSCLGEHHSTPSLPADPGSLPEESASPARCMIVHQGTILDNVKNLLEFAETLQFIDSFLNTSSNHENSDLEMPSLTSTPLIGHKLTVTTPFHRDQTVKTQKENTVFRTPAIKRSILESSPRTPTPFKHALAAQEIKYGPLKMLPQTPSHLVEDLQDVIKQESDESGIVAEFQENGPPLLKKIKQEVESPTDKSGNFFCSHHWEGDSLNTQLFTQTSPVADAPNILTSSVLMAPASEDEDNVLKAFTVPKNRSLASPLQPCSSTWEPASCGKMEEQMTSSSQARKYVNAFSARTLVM
SMILES,outcome,AC50
O=C1C(c2[nH]c3ccc(S(=O)(=O)O)cc3c2O)=Nc2ccc(S(=O)(=O)O)cc21,inactive,–
COc1cc2ncnc(Nc3cccc(Cl)c3)c2cc1OC,inactive,–
O=Cc1ccc(Cl)c([N+](=O)[O-])c1,–,144 µM (active)
CC(=O)[C@H]1CC[C@H]2[C@@H]3CC=C4C[C@@H](O)CC[C@]4(C)[C@H]3CC[C@]12C,inactive,–
O=S(=O)(O)c1ccc(O)c2ncccc12,inactive,–
NCCCCCCN,inactive,–
OC[C@H]1O[C@H](O[C@]2(CCl)O[C@H](CCl)[C@@H](O)[C@@H]2O)[C@H](O)[C@@H](O)[C@H]1Cl,inactive,–
CCCCCC=CCC(=O)OC,inactive,–
CNCCCC12CCC(c3ccccc31)c1ccccc12,inactive,–
C#C[C@]1(O)CC[C@H]2[C@@H]3CCC4=Cc5oncc5C[C@]4(C)[C@H]3CC[C@@]21C,–,52.5 µM (active)
CN1[C@@H]2CC(OC(=O)[C@H](CO)c3ccccc3)C[C@H]1[C@@H]1O[C@@H]12 (stereo not given in full),inactive,–
CC(=O)/C=C/C1=C(C)CCCC1(C)C,inactive,–
Cc1ccc2n[nH]nc2c1,inactive,–
CCCCCCCCC=O,inactive,–
CCCCNC(=O)NS(=O)(=O)c1ccc(N)cc1,inactive,–
CC(C)(C#N)c1cc(Cn2cncn2)cc(C(C)(C)C#N)c1,inactive,–
CC1(C)C(=O)N(Br)C(=O)N1Cl,inactive,–

SMILES,outcome,AC50
CC(C)C[C@H]1C(=O)N2CCC[C@H]2[C@]2(O)O[C@](NC(=O)[C@@H]3C=C4c5cccc6[nH]c(Br)c(c56)C[C@H]4N(C)C3)(C(C)C)C(=O)N12,inactive,–
CCN(CC)c1ccc(C(=C2C=CC(=[N+](CC)CC)C=C2)c2ccc(S(=O)(=O)O)cc2S(=O)(=O)[O-])cc1,inactive,–
Clc1ccc(Cl)c(Cl)c1Cl,inactive,–
CCCC/C=C\CCCCCCCCCC=O,inactive,–
OCCOCCOCCOCCO,inactive,–
N#Cc1ccccc1,inactive,–
CCCOCC(C)O (stereo not given),inactive,–
COc1ccc(Cl)cc1C,inactive,–
O=CCCc1ccccc1,inactive,–
CC(C)OP(=O)(CP(=O)(OC(C)C)OC(C)C)OC(C)C,inactive,–
NC(N)=NC(=O)c1nc(Cl)c(N)nc1N,inactive,–
C=CC(=O)OCCn1c(=O)n(CCOC(=O)C=C)c(=O)n(CCOC(=O)C=C)c1=O,inactive,–
CC[C@]12CCCN3CCc4c(n(c5ccccc45)[C@@](O)(C(=O)OC)C1)[C@@H]32,inactive,–
Nc1cc([N+](=O)[O-])ccc1Cl,inactive,–
CCCCCCCCCC=O,inactive,–
CC(C#N)(CCC(=O)O)N=NC(C)(C#N)CCC(=O)O (stereo not given),inactive,–
C[C@]12CC[C@H]3[C@@H](CCC4=CC(=O)CC[C@@]43C)[C@@H]1CC[C@@H]2C(=O)CO,inactive,–

# Molecular target: Nuclear respiratory factor 1 (Homo sapiens) (UniProt Q16656)
# Experiment: ATG_NRF1_CIS: Attagene CIS-FACTORIAL HepG2 Assay for human Nuclear Respiratory Factor 1 (NRF1) Orphan Gene (AID 2282987)
# Details: HepG2 NRF1 cis-element reporter, Attagene multiplex; actives raise or lower the signal
# How it was run: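 HepG2 cells transiently transfected with multiple reporter transcription units under cis-regulatory promoter control, so endogenous transcription-factor activity is read. After 24 h compound exposure, reporter mRNA quantified by RT-PCR, fluorescent labelling, HpaI digestion and capillary electrophoresis; bidirectional fitting versus DMSO.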
# Sequence of Nuclear respiratory factor 1 (Homo sapiens) (Q16656 whole entry, looked up): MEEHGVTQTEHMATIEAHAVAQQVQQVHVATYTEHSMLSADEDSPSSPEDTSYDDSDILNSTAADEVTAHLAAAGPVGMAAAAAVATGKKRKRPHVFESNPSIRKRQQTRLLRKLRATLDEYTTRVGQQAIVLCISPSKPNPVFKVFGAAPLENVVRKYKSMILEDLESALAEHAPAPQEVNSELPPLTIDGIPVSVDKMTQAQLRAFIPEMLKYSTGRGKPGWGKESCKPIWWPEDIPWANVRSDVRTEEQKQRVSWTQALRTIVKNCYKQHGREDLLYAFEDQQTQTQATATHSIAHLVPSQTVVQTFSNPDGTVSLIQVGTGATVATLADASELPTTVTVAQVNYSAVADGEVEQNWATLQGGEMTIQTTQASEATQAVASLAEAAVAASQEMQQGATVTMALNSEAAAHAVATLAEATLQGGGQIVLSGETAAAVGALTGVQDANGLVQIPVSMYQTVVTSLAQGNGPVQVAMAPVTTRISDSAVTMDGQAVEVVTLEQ
SMILES,outcome,AC50
O=C1C(c2[nH]c3ccc(S(=O)(=O)O)cc3c2O)=Nc2ccc(S(=O)(=O)O)cc21,inactive,–
COc1cc2ncnc(Nc3cccc(Cl)c3)c2cc1OC,inactive,–
O=Cc1ccc(Cl)c([N+](=O)[O-])c1,–,170 µM (active)
CC(=O)[C@H]1CC[C@H]2[C@@H]3CC=C4C[C@@H](O)CC[C@]4(C)[C@H]3CC[C@]12C,inactive,–
O=S(=O)(O)c1ccc(O)c2ncccc12,inactive,–
OC[C@H]1O[C@H](O[C@]2(CCl)O[C@H](CCl)[C@@H](O)[C@@H]2O)[C@H](O)[C@@H](O)[C@H]1Cl,inactive,–
CCCCCC=CCC(=O)OC,inactive,–
CNCCCC12CCC(c3ccccc31)c1ccccc12,inactive,–
C#C[C@]1(O)CC[C@H]2[C@@H]3CCC4=Cc5oncc5C[C@]4(C)[C@H]3CC[C@@]21C,inactive,–
CC(=O)/C=C/C1=C(C)CCCC1(C)C,inactive,–
Cc1ccc2n[nH]nc2c1,inactive,–
CCCCCCCCC=O,inactive,–
CCCCNC(=O)NS(=O)(=O)c1ccc(N)cc1,inactive,–
CC(C)(C#N)c1cc(Cn2cncn2)cc(C(C)(C)C#N)c1,inactive,–
CC1(C)C(=O)N(Br)C(=O)N1Cl,inactive,–
CC(C)C[C@H]1C(=O)N2CCC[C@H]2[C@]2(O)O[C@](NC(=O)[C@@H]3C=C4c5cccc6[nH]c(Br)c(c56)C[C@H]4N(C)C3)(C(C)C)C(=O)N12,–,3.24 µM (active)

SMILES,outcome,AC50
CCN(CC)c1ccc(C(=C2C=CC(=[N+](CC)CC)C=C2)c2ccc(S(=O)(=O)O)cc2S(=O)(=O)[O-])cc1,inactive,–
Clc1ccc(Cl)c(Cl)c1Cl,inactive,–
CCCC/C=C\CCCCCCCCCC=O,inactive,–
OCCOCCOCCOCCO,inactive,–
CCCOCC(C)O (stereo not given),inactive,–
COc1ccc(Cl)cc1C,inactive,–
O=CCCc1ccccc1,inactive,–
CC(C)OP(=O)(CP(=O)(OC(C)C)OC(C)C)OC(C)C,inactive,–
NC(N)=NC(=O)c1nc(Cl)c(N)nc1N,inactive,–
C=CC(=O)OCCn1c(=O)n(CCOC(=O)C=C)c(=O)n(CCOC(=O)C=C)c1=O,inactive,–
CC[C@]12CCCN3CCc4c(n(c5ccccc45)[C@@](O)(C(=O)OC)C1)[C@@H]32,inactive,–
Nc1cc([N+](=O)[O-])ccc1Cl,inactive,–
CC(C)C(C)(C)C(C)(C)C(C)(C)S,inactive,–
C[C@]12CC[C@H]3[C@@H](CCC4=CC(=O)CC[C@@]43C)[C@@H]1CC[C@@H]2C(=O)CO,inactive,–
O=c1oc(=O)c2cc3c(=O)oc(=O)c3cc12,inactive,–
